High-throughput results as filed in PubChem.
Shown are actives, neighbours in structure and some others; about 3.5% of the full set was active somewhere.
ERb SRC1 inh: blocks coactivator binding to human estrogen receptor beta; TR-FRET ER-beta LBD / SRC1-Cy5 peptide binding; receptor agonist-loaded with 1 µM estradiol; hit rate 1.3% among 86,000; inhibition, % at 25.6 µM; AID 633;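 active means compounds whose percent inhibition of the receptor-coactivator binding signal exceeds about 50% in the single-dose screen, limit read from the data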
ERa coact inh: blocks coactivator binding to human estrogen receptor alpha; P03372; TR-FRET ER-alpha LBD / SRC-1 peptide, estradiol-bound; inhibition, % at 25.6 µM; hit rate 1.7% among 86,000; in the data active means inhibition above about 50%
Smad3 inh: Smad3 (human) transcription factor binding inhibition. inhibition, % at 25 µM. hit rate 0.29% among 88,000. P84022. TR-FRET Smad3/Dy647-FoxH1 peptide binding, europium anti-His;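 active means compounds that reduce the energy-transfer binding signal between the protein and its labelled peptide by more than half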
Target sequence (P84022 whole entry, looked up): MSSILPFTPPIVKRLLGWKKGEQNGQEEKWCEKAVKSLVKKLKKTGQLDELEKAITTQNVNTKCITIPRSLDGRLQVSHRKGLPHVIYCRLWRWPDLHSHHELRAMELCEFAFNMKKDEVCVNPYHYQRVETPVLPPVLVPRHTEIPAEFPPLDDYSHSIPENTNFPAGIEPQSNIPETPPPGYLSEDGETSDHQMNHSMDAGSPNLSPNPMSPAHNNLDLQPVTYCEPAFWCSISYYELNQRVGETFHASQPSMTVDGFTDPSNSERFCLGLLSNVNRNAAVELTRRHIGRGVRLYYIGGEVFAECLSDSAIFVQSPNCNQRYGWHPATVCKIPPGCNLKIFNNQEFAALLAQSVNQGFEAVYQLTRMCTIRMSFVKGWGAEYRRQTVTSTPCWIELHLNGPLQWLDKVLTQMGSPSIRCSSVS
MT1-MMP txn act: activates MT1-MMP transcription | activation factor at 10 µM | hit rate 0.16% among 86,000 | HT1080 MT1-MMP promoter luciferase reporter, luminescence, overnight; hits give high values | AID 750;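 active means activation factor of at least 2 for MT1-MMP transcription at 10 µM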
MMP-13 inhibitor: blocks human MMP13 activity | P45452 | MMP-13 fTHP FRET cleavage, Mca fluorescence | inhibition, % at 4 µM | hit rate 0.07% among 65,000 | AID 570;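 active means inhibition above the mean of compound-free control plate wells plus 3 SD, cut at about 14% in these data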
ERa coact pot: ER-alpha (human) coactivator binding potentiation. hit rate 1.3% among 86,000. P03372. coactivator binding (% of control), % at 25.6 µM. TR-FRET ERalpha-LBD/SRC-Cy5 coactivator binding, 2 h; 100 = basal binding, no effect; in the data active means activity above about 200%;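 further: binding measured in presence of low estradiol as agonist stimulus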
Each line names hits and unclear results; the compound was inactive in the other large screens; [ ] = remark or other dose.

CCS(=O)(=O)N1CCC(C(=O)NCCCN2CCCCCC2)CC1	ERa coact pot 919.9[fluorescence artefact?]
Cn1c(O)c(C(C#N)=C2N=c3ccccc3=N2)c2ccccc21	ERa coact inh 80.3[fluorescence artefact?] (no result: MMP-13 inhibitor)
Cc1ccc(NC(=O)CCSc2nnc(-c3ccco3)o2)cc1	none
Cc1nn(CC(=O)NCc2cccc3ccccc23)c(=O)c2ccccc12	ERa coact pot 257[fluorescence artefact?] (no result: MMP-13 inhibitor)
CCC(C)NS(=O)(=O)c1ccc(NC(C)=O)cc1 (centres undefined)	none (no result: MMP-13 inhibitor)
COc1ccc2[nH]c3nc(SCc4nnc(-c5ccc(C)cc5)o4)nnc3c2c1	ERb SRC1 inh 64[fluorescence artefact?], ERa coact inh 81
CC(=O)c1c(C)[nH]c(C(=O)COc2cc(C)ccc2C(C)C)c1C	none (no result: MMP-13 inhibitor)
COc1ccc(Cl)cc1NC(=O)CSc1ncnc2c1oc1ccccc12	ERa coact pot 229.8
O=C(N/N=C/C=C/c1ccccc1)c1cccc(Br)c1	none (no result: MMP-13 inhibitor)
CCN1CCc2c(sc3c2c(NCc2ccco2)nc2nnnn23)C1	ERb SRC1 inh 62[fluorescence artefact?], ERa coact inh 85[fluorescence artefact?]
Cn1c(SCC(=O)NC2CCCCC2)nnc1-c1cc2cc(Cl)ccc2o1	ERa coact pot 429[fluorescence artefact?]
Cc1cc(C)c(C#N)c(SCC(=O)c2cccs2)n1	none
COc1cccc2cc3c(=O)n(-c4ccccc4)nc-3oc12	ERb SRC1 inh 81, ERa coact inh 99[fluorescence artefact?]
Cc1ccc(-c2nc(NC(=O)CSc3nnnn3-c3ccccc3)ns2)cc1	ERa coact pot 219
CCOC(=O)N1CCN(c2cc(NCCC(=O)O)c3c4c(onc24)-c2ccccc2C3=O)CC1	ERb SRC1 inh 65[fluorescence artefact?]
CCC1=NN2C(=N)/C(=C\c3ccc(SCc4ccco4)o3)C(=O)N=C2S1	ERb SRC1 inh 75, ERa coact inh 75 (no result: MMP-13 inhibitor)
CCOC(=O)CC(NC(=O)c1ccco1)c1ccccc1Cl (centres undefined)	none (no result: ERb SRC1 inh, ERa coact inh, Smad3 inh, ERa coact pot)
CCOC(=O)c1c(N)sc(=S)c2c1CCC2	ERb SRC1 inh 70, ERa coact inh 55[fluorescence artefact?]
Cc1c(-c2ccccc2)c(P(=O)(N2CCOCC2)N2CCOCC2)c2ccccn12	none
COc1ccc(CCn2c(=O)[nH]c3cc(C(=O)NCCCN4CCOCC4)ccc3c2=O)cc1OC	none
CCn1c(C(=O)N2CCCC(C(=O)NCCCc3ccccc3)C2)cc2sccc21 (centres undefined)	ERb SRC1 inh 79.9[fluorescence artefact?]
CCOC(=O)c1c(COC(=O)c2ccco2)nc2ccccc2[n+]1[O-]	none
O=c1[nH]c(=O)n([C@H]2C[C@H](O)[C@@H](CO)O2)cc1F	none
CCN1CCN(Cc2ccccc2NC(=O)Nc2ccc(C)cc2)CC1	none
Cc1nn(CC(=O)NCc2ccccc2)c(=O)c2ccccc12	none
Nc1ccc(N(S(=O)(=O)c2ccccc2)S(=O)(=O)c2ccccc2)c(Cl)c1	Smad3 inh 87 (no result: ERb SRC1 inh, ERa coact inh, MT1-MMP txn act, MMP-13 inhibitor, ERa coact pot)
COc1ccc(OC)c(-c2cc(C3CCN(c4ncccc4[N+](=O)[O-])CC3)[nH]n2)c1	none (no result: MMP-13 inhibitor)
N#Cc1c(/N=C/c2ccco2)oc(-c2ccccc2)c1-c1ccccc1	none
COC(=O)CCC(NC(=O)OCc1ccccc1)C(=O)NC(CC(C)C)C(=O)OC (centres undefined)	none
CC1CCC2(CC1)NC(=O)N(CC(=O)c1ccc[nH]1)C2=O (centres undefined)	ERa coact inh 75 (no result: MMP-13 inhibitor)
CCCC(=O)Nc1cc(C)c(NC(=O)C23CC4CC(CC(C4)C2)C3)cn1	none
O=c1cc(CSc2nnc(-c3cccs3)n2Cc2ccccc2)nc2sc3ccccc3n12	ERb SRC1 inh 64.8, ERa coact inh 75.4[fluorescence artefact?]
Cc1ccccc1-c1nc2ccccc2[nH]1	MT1-MMP txn act 2 (no result: MMP-13 inhibitor)
O=C(c1cnccn1)N1CCc2ccccc21	ERb SRC1 inh 97[fluorescence artefact?], ERa coact inh 79[fluorescence artefact?]
CCc1ccc(Cn2nnc(C(=O)NCc3ccccc3OC)c2N)cc1	ERa coact pot 206.4
Cc1c2c(nc3nc4ccccc4n13)CCCC2=O	none
Cc1ccc(-c2csc3nnc(SCC(=O)Nc4nsc(-c5ccccc5)n4)n23)cc1	none
Cc1oc(-c2ccccc2F)nc1CS(=O)(=O)CC(=O)NCc1ccco1	ERb SRC1 inh 91.3[fluorescence artefact?], ERa coact inh 90.7[fluorescence artefact?], Smad3 inh 77.6 (no result: MT1-MMP txn act)
O=C(COC(=O)c1cc(S(=O)(=O)N2CCc3ccccc3C2)ccc1Cl)NCc1ccco1	none (no result: MMP-13 inhibitor)
COc1ccc(-c2noc(CCC(=O)N3CCN(c4cccc(C(F)(F)F)c4)CC3)n2)cc1	ERb SRC1 inh 50.6 (no result: MT1-MMP txn act)
Cc1ccc(Nc2nc(N)nc(CSc3nncn3C)n2)cc1	none (no result: MMP-13 inhibitor)
CCOc1ccc(NC(=O)Cn2nnc(-c3ccccc3NC(=O)C3CC3)n2)cc1	none
COc1ccccc1OCC(=O)c1[nH]c(C)c(C(C)=O)c1C	ERb SRC1 inh 73.8[fluorescence artefact?], ERa coact inh 68.9[fluorescence artefact?]
O=C(COC(=O)c1cccc(S(=O)(=O)N2CCc3ccccc3C2)c1)NCc1ccco1	ERb SRC1 inh 53, ERa coact inh 65
COc1ccc(-c2nn(C)c(=O)c3ccccc23)cc1NC(=O)Cn1nc(-c2ccccc2)c2ccccc2c1=O	ERa coact pot 290[fluorescence artefact?] (no result: MMP-13 inhibitor)
O=C(CS(=O)(=O)c1cn(Cc2ccc(Cl)cc2)c2ccccc12)N1CCCC1	ERb SRC1 inh 50.7[fluorescence artefact?]
Cc1sc2nc(SCC(=O)NCc3ccco3)n(-c3ccccc3)c(=O)c2c1C	ERa coact pot 229[fluorescence artefact?]
CCn1c(SCC(=O)C(C)(C)C)nnc1-c1ccccn1	MMP-13 inhibitor 16.4
CC(C)NC(=O)c1ccc2c(=O)n(Cc3ccco3)c(=S)[nH]c2c1	none (no result: MMP-13 inhibitor)
O=C(Nc1ccc2oc(-c3cccc(F)c3)nc2c1)c1ccccc1F	ERa coact pot 223[fluorescence artefact?] (no result: MMP-13 inhibitor)
CCOc1ccccc1OCC(=O)NCc1ccco1	none
CCN1C(=O)/C(=C2/C=Cc3ccccc3N2C)OC1=S	ERb SRC1 inh 63[fluorescence artefact?], ERa coact inh 66[fluorescence artefact?] (no result: MT1-MMP txn act, MMP-13 inhibitor)
CCOc1ccc(Cn2nnc(C(=O)Nc3cc(C)cc(C)c3)c2N)cc1	none
O=C(Cc1ccc(Cl)cc1)NCCN1CCCC1	none
c1ccc(CNc2nc3ccccc3n3cnnc23)nc1	none
COc1ccc(C2Oc3ccccc3N2C(C)=O)cc1 (centres undefined)	none
COc1cccc(-c2nc(-c3ccc(NC(=O)c4cccnc4)cc3)no2)c1	ERa coact pot 202.7[fluorescence artefact?]
O=C1CC(c2ccc(S(=O)(=O)NCCOc3ccccc3)cc2)CN1 (centres undefined)	ERb SRC1 inh 57.0
CC1CN(S(=O)(=O)c2cccc(-c3csc(-c4ccccc4)n3)c2)CC(C)O1 (centres undefined)	none (no result: MMP-13 inhibitor)
COc1ccc(-n2c(Cc3cccn3C)nnc2SCC(=O)Nc2ccccc2)cc1	none
CCOc1ccc(Cn2nnc(C(=O)Nc3cc(OC)cc(OC)c3)c2N)cc1	ERa coact pot 257.1[fluorescence artefact?]
Cc1ccc(Cn2nnc3c(=O)n(Cc4cccc(C)c4)cnc32)cc1	MMP-13 inhibitor 14
O=C(O)c1c[nH]c2c(C(F)(F)F)cccc2c1=O	none (no result: MMP-13 inhibitor)
O=C(Nc1ccccc1C(=O)NCC1CCCO1)c1ccco1 (centres undefined)	none
COc1cccc(-c2nc(-c3ccccc3)no2)c1	none
CCOC(=O)c1ccc(Oc2c(C)oc3c(CN4CCN(C)CC4)c(O)ccc3c2=O)cc1	none
Cc1ccccc1-c1nc(-c2ccc(NC(=O)c3ccc(Br)o3)cc2)no1	ERa coact pot 265.2 (no result: MMP-13 inhibitor)
